DAX1 inh-1 = inhibits human nuclear receptor DAX1; HEK293 Gal4-DAX1 luciferase reporter, luminescence; 340,000 tested, 0.99% active; P51843; inhibition, % at 6.75 µM;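 active means inhibition above the mean over all tested compounds plus 3 SD, cut at about 4.2% in these data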;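 further: 0% = DAX1-transfected cells with DMSO and 100% = empty-vector control cells with DMSO; inhibition shows as a rise in luminescence from relieved DAX1 repression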
Target sequence (P51843 207-470 limits assumed): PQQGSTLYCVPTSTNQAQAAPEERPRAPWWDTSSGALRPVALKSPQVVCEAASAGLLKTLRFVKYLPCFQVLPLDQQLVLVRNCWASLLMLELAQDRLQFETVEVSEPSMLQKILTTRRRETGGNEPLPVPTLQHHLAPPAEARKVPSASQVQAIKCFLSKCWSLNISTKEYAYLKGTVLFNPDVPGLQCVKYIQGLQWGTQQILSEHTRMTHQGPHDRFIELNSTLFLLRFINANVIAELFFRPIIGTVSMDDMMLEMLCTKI
ssDAF12 agonist = activates DAF-12 receptor from parasite S. stercoralis; HEK293 ssDAF-12/GRIP1 lit1-tk-luc reporter, luminescence; % of 3 µM dafachronic acid response; activation, % at 6.8 µM; 370,000 tested, 1% active; AID 652126;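 active means activation above the mean over all tested compounds plus 3 SD, cut at about 0.9% in these data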;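 further: 0% = DMSO-only wells and 100% = 3 µM delta7-dafachronic acid wells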
hcDAF12 agonist = activators of H. contortus DAF-12 nuclear receptor; activation, % at 6.8 µM; 370,000 tested, 1.4% active; HEK293 hcDAF-12 lit1-tk-luc reporter, luminescence; 0% DMSO, 100% Δ7-dafachronic acid;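 active means activation above the mean of all tested compounds plus 3 SD, cut at about 5.5% in these data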;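 further: 100% = response to 3 µM Δ7-dafachronic acid high control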
DAX1 inh-2 = inhibitors of DAX1 repression of SF-1 activated StAR promoter | inhibition, % at 6.8 µM | HEK293T StAR-luciferase reporter, SF-1/DAX-1 repression relief | 370,000 tested, 1.1% active;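 active means inhibition above the mean over all tested compounds plus 3 SD, cut at about 3.6% in these data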;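 further: 0% = DAX-1 cells with DMSO and 100% = cells lacking DAX-1 with DMSO; higher inhibition means more luminescence from relief of DAX-1 repression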
hgDAF-12 ag = agonists of H. glycines DAF-12 nuclear receptor; HEK293 GAL4-hgDAF12 UAS-luciferase reporter, agonist luminescence; normalized to butyrate control; activation, % at 6.8 µM; 370,000 tested, 1.8% active; AID 687014;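 active means activation above a cutoff set at the mean of all screened compounds plus 3 SD, cut at about 10% in these data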;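 further: 0% = DMSO wells and 100% = sodium butyrate wells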
hgDAF12 ag = confirmation of H. glycines DAF-12 agonists; activation, % at 6.8 µM; HEK293 GAL4-hgDAF12 luciferase reporter, agonist mode; percent of butyrate response; 3,300 tested, 80% active; AID 743050; shares compounds with hgDAF-12 ag;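 active means mean activation over triplicate wells above the hit cutoff derived from the earlier primary screen, cut at about 11% in these data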;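 further: 0% = DMSO low control and 100% = 2 mM sodium butyrate high control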
LXR ag 2 = counter-screen for DAF-12 agonists: agonists of human LXR-beta. shares compounds with hgDAF-12 ag. HEK293 Gal4-LXR luciferase reporter, 24 h. activation, % at 6.8 µM. 3,300 tested, under 10 active;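 active means mean activation of the triplicate above a set limit carried over from the primary screen, none filed active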
Starred values were filed as active, the others as inactive. The list is not random: actives were taken first. Their share in the collection is about 4.1%.

For O=C(c1cc(C2CC2)nn1-c1ccccc1)N1CCN(S(=O)(=O)c2cccc(F)c2)CC1 the results were DAX1 inh-1 1, ssDAF12 agonist -1, hcDAF12 agonist 0, DAX1 inh-2 0 and hgDAF-12 ag 1.
Screening O=C(Nc1ccc2c(c1)OCO2)Nc1ccc2c(c1)OCO2 returned DAX1 inh-1 1, ssDAF12 agonist 1, hcDAF12 agonist 5, DAX1 inh-2 4.0*, hgDAF-12 ag 22*, hgDAF12 ag 17* and LXR ag 2 1.
`COc1cccc(NC(=O)c2cnn(-c3ccccc3)c2C)c1` gave DAX1 inh-1 1, ssDAF12 agonist 1.2*, hcDAF12 agonist 6.3*, DAX1 inh-2 3, hgDAF-12 ag 18*, hgDAF12 ag 14* and LXR ag 2 1.
For COc1ccc(C(=O)C(=O)N2CCN(c3ccc(C)cc3)CC2)cc1OC the results were ssDAF12 agonist -1, hcDAF12 agonist -1, DAX1 inh-2 -1 and hgDAF-12 ag 3.
For Cc1csc(NC(=O)c2ccc3c(c2)OCO3)n1 the results were DAX1 inh-1 1, ssDAF12 agonist -1, hcDAF12 agonist 4, DAX1 inh-2 2, hgDAF-12 ag 17*, hgDAF12 ag 16* and LXR ag 2 1.
For Cc1ccc(C)c(NC(=O)c2cc(-c3ccc(Cl)cc3)nc3ccccc23)c1 the results were ssDAF12 agonist -1, hcDAF12 agonist -1, DAX1 inh-2 0, hgDAF-12 ag 15*, hgDAF12 ag 1 and LXR ag 2 0.
For Cc1ccc2nc(-c3ccc(NC(=O)CSc4nnc(-c5cc(-c6ccc(F)cc6)n[nH]5)n4N)cc3)sc2c1 the results were ssDAF12 agonist 1, hcDAF12 agonist 2, DAX1 inh-2 3, hgDAF-12 ag 16*, hgDAF12 ag 15* and LXR ag 2 1.
For COc1ccc(OCc2cc(C(=O)N3CCN(CC(=O)N(C)C)CC3)no2)c(Cl)c1 the results were DAX1 inh-1 1, ssDAF12 agonist -1, hcDAF12 agonist 0, DAX1 inh-2 0 and hgDAF-12 ag -1.
Screening Cc1nn(-c2nc3ccccc3s2)c(N)c1-c1ccc(Cl)cc1 returned DAX1 inh-1 1, ssDAF12 agonist 0, hcDAF12 agonist -2, DAX1 inh-2 0 and hgDAF-12 ag 2.
For O=C(Nc1cc(-c2ccccc2)[nH]n1)c1ccccc1 the results were DAX1 inh-1 3, ssDAF12 agonist 0, hcDAF12 agonist 4, DAX1 inh-2 2, hgDAF-12 ag 14*, hgDAF12 ag 16* and LXR ag 2 1.
Screening Cc1csc(NC(=S)NC(=O)c2ccccc2)n1 returned DAX1 inh-1 3, ssDAF12 agonist 0, hcDAF12 agonist 5, DAX1 inh-2 1, hgDAF-12 ag 16*, hgDAF12 ag 16* and LXR ag 2 1.
For c1ccc2c(c1)oc1c(NCCCn3ccnc3)ncnc12 the results were DAX1 inh-1 0, ssDAF12 agonist -1, hcDAF12 agonist -2, DAX1 inh-2 0 and hgDAF-12 ag 2.
`Cc1ccc(Cc2c(-c3ccc(Br)cc3)nc3ccc(Br)cn23)cc1` gave DAX1 inh-1 3, ssDAF12 agonist 0, hcDAF12 agonist 2, DAX1 inh-2 -2, hgDAF-12 ag 17*, hgDAF12 ag 9 and LXR ag 2 0.
`CC(=O)c1cc(-c2csc(C=O)c2)c(=O)n2c1CCC2` gave ssDAF12 agonist -1, hcDAF12 agonist 0, DAX1 inh-2 0 and hgDAF-12 ag -3.
For NS(=O)(=O)c1cccc(NC(=O)C(Cc2ccccc2)NC(=O)c2ccccc2)c1 (stereo unspecified) the results were DAX1 inh-1 0, ssDAF12 agonist -1, hcDAF12 agonist 1, DAX1 inh-2 0 and hgDAF-12 ag 0.
Cc1ccc(C(=O)Nc2ccncc2)cc1S(=O)(=O)N1CCCCC1 was read as DAX1 inh-1 -2, ssDAF12 agonist -1, hcDAF12 agonist -4, DAX1 inh-2 -7 and hgDAF-12 ag -7.
`N#Cc1ccc(C(=O)N2CCCCC2c2cc(C(=O)NCc3ccccc3)no2)cc1` (stereo unspecified) gave ssDAF12 agonist -1, hcDAF12 agonist -1, DAX1 inh-2 0 and hgDAF-12 ag -3.

Source: PubChem
